# Data from article PMC5700166.
# Target: T1, GST-Nv-NF-kB (Ser allele) (Nematostella vectensis, UniProt A7UNT2 2-411)
# T1 sequence: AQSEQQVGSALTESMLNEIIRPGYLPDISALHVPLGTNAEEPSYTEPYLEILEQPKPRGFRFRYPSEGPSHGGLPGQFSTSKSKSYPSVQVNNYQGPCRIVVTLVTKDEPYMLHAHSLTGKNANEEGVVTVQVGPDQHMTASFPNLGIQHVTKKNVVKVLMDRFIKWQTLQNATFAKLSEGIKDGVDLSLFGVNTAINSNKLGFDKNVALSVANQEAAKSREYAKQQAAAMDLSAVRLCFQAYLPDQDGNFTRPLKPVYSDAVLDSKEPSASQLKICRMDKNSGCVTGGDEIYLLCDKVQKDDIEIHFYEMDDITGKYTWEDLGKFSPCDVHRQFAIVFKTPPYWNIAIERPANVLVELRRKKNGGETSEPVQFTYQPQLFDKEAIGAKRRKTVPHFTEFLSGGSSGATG
# Test: protein-binding microarray (PBM); PBM: ~300 nM protein, 6 mM HEPES pH 7.8, 80 mM KCl, 0.5 mM EDTA, 0.5 mM EGTA, 6% glycerol, 35 ng/ul poly-dIdC, 1% milk, 1 h, room temperature; Ap Aiptasia and Nv Nematostella (sea anemones) / Co Capsaspora / Aq Amphimedon (sponge) / Dm Drosophila / Hu human; RHD is the Rel homology domain; high values mean tight binding
# Conditions: dsDNA, one strand shown
row,Sequence,binding signal [z-score]
1,CCGATTAACATCAGGCATTCCCATGATGTTAATCGGGTCTTGATTCGCTTGACGCTGCTG,1.11
2,CCGATTAACATCAGAACCCCCCCTGATGTTAATCGGGTCTTGATTCGCTTGACGCTGCTG,5.04
3,CCGATTAACATCAGATTTACCGCTGATGTTAATCGGGTCTTGATTCGCTTGACGCTGCTG,1.31
4,CCGATTAACATCAGGGGGGAACATGATGTTAATCGGGTCTTGATTCGCTTGACGCTGCTG,6.09
5,CCGATTAACATCAGGCATCCCCCTGATGTTAATCGGGTCTTGATTCGCTTGACGCTGCTG,4.92
6,CCGATTAACATCAAAAGCCCCCCTGATGTTAATCGGGTCTTGATTCGCTTGACGCTGCTG,4.86
7,CCGATTAACATCATGCCCGGGAATGATGTTAATCGGGTCTTGATTCGCTTGACGCTGCTG,1.07
8,CCGATTAACATCAAAAGGAAATTTGATGTTAATCGGGTCTTGATTCGCTTGACGCTGCTG,1.08
9,CCGATTAACATCAGGGGGAGGGATGATGTTAATCGGGTCTTGATTCGCTTGACGCTGCTG,4.98
10,CCGATTAACATCAGAAATACCCATGATGTTAATCGGGTCTTGATTCGCTTGACGCTGCTG,4.71
11,CCGATTAACATCAGGGGTTTTACTGATGTTAATCGGGTCTTGATTCGCTTGACGCTGCTG,4.36
12,CCGATTAACATCACTTCCCCCCATGATGTTAATCGGGTCTTGATTCGCTTGACGCTGCTG,4.67
